Laboratory results as given in PubChem BioAssay.
Results with a measured potency or affinity are listed apart. Values without a mark were called inactive. How the calls were made is not given here.

Experiment: A549 cell cytotoxicity, dose response, cytotoxicity control, plate reader, cherry-pick, antagonist series (AID 743412)
Settings: series mostly up to 26 µM; activity change, negative = cytotoxicity: at the top concentration
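Further: 0% = neutral control wells and -100% = positive control wells.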

In order of falling “activity change, negative = cytotoxicity” value:
1. O=C(NCCc1ccccc1)c1ccc2c(c1)OCO2  77.8%
2. Cc1nc2c(OCCC3CCCCC3)cccn2c1N(C)C(=O)CCC1CCCC1  28.5%
3. Clc1ccccc1/C=C/c1nc(-c2ccccn2)no1  22.1%
4. COCCn1c(C)c(C)c2c(NCCc3ccccc3)ncnc21  16%
5. COc1ccc(-c2cc(C(=O)N3CCCC3)no2)cc1  12.5%
6. CC(C)(C)n1ncc2c(=O)n(CC(=O)OCc3ccccc3)cnc21  12.1%
7. Cc1cc(C(=O)CSc2nnc(N)s2)c(C)n1Cc1cccs1  11.1%
8. COc1ccc(-c2cc(C)nc3c(-c4ccccc4)cnn23)cc1  9.24%
9. COCCCNc1ccn2nc(-c3ccccc3)cc2n1  7.61%
10. Cc1c(C)c2ccc(OCC(=O)Nc3nccs3)cc2oc1=O  7.2%
11. Nc1c(C(=O)Nc2cccc(C(=O)O)c2)sc2nc3c(cc12)CCCC3  5.99%
12. c1ccc(-n2ncc3c(N4CCCCC4)ncnc32)cc1  5.72%
13. CCOC(=O)c1cn2nc(N3CCCCC3)ccc2n1  3.82%
14. O=C(O)c1ccc(-c2noc(-c3ccccc3Cl)n2)cc1  3.39%
15. COc1cc(SC)ccc1C(=O)Nc1ncc(C)s1  2.28%
16. CCCCCc1ccc(-c2ccc(C(=O)O)cc2)nc1  1.26%
17. O=C(CCCc1ccccc1)Nc1cccc(C(=O)O)c1  0.999%
18. O=C(Nc1cccc(C(=O)O)c1)Nc1ccccc1Cl  0.977%
19. COC(=O)c1ccc2nc(-c3cccc(N)c3)cn2c1  0.774%
20. O=C(CN1C(=O)c2ccccc2S1(=O)=O)c1ccc2c(c1)OCCCO2  -0.095%
21. C[C@H](CO)N1C[C@H](C)[C@H](CN(C)C(=O)Nc2cccc3ccccc23)OCCCC[C@H](C)Oc2ccc(NC(=O)NC3CCCCC3)cc2C1=O  -0.204%
22. O=C(Nc1cccnc1)c1cc(-c2ccc3c(c2)OCO3)on1  -2.3%
23. COc1ccc(/C=C/C(=O)Nc2ccccc2C(=O)O)cc1OC  -2.82%
24. Clc1ccc(-n2ncc3c(N4CCCC4)ncnc32)cc1  -2.92%
25. O=C(CN1CCOc2ccccc21)NCc1ccc(F)cc1  -3.92%
26. Cc1csc(NC(=O)c2ccc(OCC3CCCO3)cc2)n1 (stereo not given)  -4.79%
27. CCc1nc(Sc2nnnn2-c2ccccc2)c2c3c(sc2n1)CCCC3  -5.65%
28. C[C@H](CO)N1C[C@H](C)[C@H](CN(C)C(=O)Nc2ccc(F)cc2)OCCCC[C@H](C)Oc2ccc(NC(=O)C3CCCCC3)cc2C1=O  -6.44%
29. COc1cc(NC(=O)c2cccs2)c(C(=O)OCC(=O)c2cc(C)n(-c3ccccc3)c2C)cc1OC  -7.66%
30. Clc1ccc(OCc2nc(-c3ccccn3)no2)c(Br)c1  -7.69%
31. Cc1cc(C(=O)COC(=O)c2ccccc2O)c(C)n1CC1CCCO1 (stereo not given)  -7.7%
32. CCOC(=O)c1cn2nc(N3CCCC3)ccc2n1  -8.32%
33. COc1ccc(S(=O)(=O)N2CCCCN3[C@H](CO)[C@H](c4ccc(-c5cccnc5)cc4)[C@@H]3C2)cc1  -9.19%
34. O=C(COc1ccc2ccccc2c1)Nc1nccs1  -9.95%
35. O=C(O)c1c2c(nc3ccccc13)/C(=C/c1ccc(O)cc1)CC2  -10.3%
36. Cc1ccc(-c2nc(-c3ccncc3)no2)c(Cl)c1  -10.7%
37. CN(c1ccccc1)S(=O)(=O)c1cccc(NC(=O)c2cc(=O)c3ccccc3o2)c1  -15.8%
38. CCN(CC)S(=O)(=O)c1cc(C(=O)OCC(=O)Nc2ccc(-c3nc4ccc(C)cc4s3)cc2)ccc1F  -16.6%
39. COc1ccc(-c2nc(-c3cccs3)no2)cc1  -22.1%
40. COc1ccc(-n2sc3ccc(F)cc3c2=O)cc1  -28.4%

Experiment: HepG2 cell cytotoxicity, dose response, cytotoxicity control, plate reader, cherry-pick, antagonist series (AID 743416)
Settings: series mostly up to 26 µM; activity change, negative = cytotoxicity: at the top concentration

In order of falling “activity change, negative = cytotoxicity” value:
1. O=C(O)c1ccc(-c2noc(-c3ccccc3Cl)n2)cc1  75.1%
2. C[C@H](CO)N1C[C@H](C)[C@H](CN(C)C(=O)Nc2ccc(F)cc2)OCCCC[C@H](C)Oc2ccc(NC(=O)C3CCCCC3)cc2C1=O  70.2%
3. Cc1ccc(-c2nc(-c3ccncc3)no2)c(Cl)c1  59.3%
4. COCCCNc1ccn2nc(-c3ccccc3)cc2n1  44%
5. Cc1nc2c(OCCC3CCCCC3)cccn2c1N(C)C(=O)CCC1CCCC1  26.1%
6. COCCn1c(C)c(C)c2c(NCCc3ccccc3)ncnc21  16.4%
7. Cc1cc(C(=O)CSc2nnc(N)s2)c(C)n1Cc1cccs1  16.4%
8. O=C(NCCc1ccccc1)c1ccc2c(c1)OCO2  13.4%
9. COc1cc(NC(=O)c2cccs2)c(C(=O)OCC(=O)c2cc(C)n(-c3ccccc3)c2C)cc1OC  8.62%
10. CCOC(=O)c1cn2nc(N3CCCCC3)ccc2n1  6.8%
11. COc1ccc(-c2cc(C)nc3c(-c4ccccc4)cnn23)cc1  6.39%
12. COc1ccc(-c2nc(-c3cccs3)no2)cc1  6.08%
13. CCCCCc1ccc(-c2ccc(C(=O)O)cc2)nc1  5.11%
14. COc1cc(SC)ccc1C(=O)Nc1ncc(C)s1  3.94%
15. O=C(CN1CCOc2ccccc21)NCc1ccc(F)cc1  2.54%
16. CCN(CC)S(=O)(=O)c1cc(C(=O)OCC(=O)Nc2ccc(-c3nc4ccc(C)cc4s3)cc2)ccc1F  2.49%
17. Clc1ccc(-n2ncc3c(N4CCCC4)ncnc32)cc1  2.01%
18. O=C(O)c1c2c(nc3ccccc13)/C(=C/c1ccc(O)cc1)CC2  1.14%
19. O=C(CN1C(=O)c2ccccc2S1(=O)=O)c1ccc2c(c1)OCCCO2  1.13%
20. C[C@H](CO)N1C[C@H](C)[C@H](CN(C)C(=O)Nc2cccc3ccccc23)OCCCC[C@H](C)Oc2ccc(NC(=O)NC3CCCCC3)cc2C1=O  0.778%
21. Cc1c(C)c2ccc(OCC(=O)Nc3nccs3)cc2oc1=O  0.352%
22. Cc1cc(C(=O)COC(=O)c2ccccc2O)c(C)n1CC1CCCO1 (stereo not given)  0.213%
23. CN(c1ccccc1)S(=O)(=O)c1cccc(NC(=O)c2cc(=O)c3ccccc3o2)c1  -0.058%
24. O=C(Nc1cccc(C(=O)O)c1)Nc1ccccc1Cl  -1.25%
25. CCc1nc(Sc2nnnn2-c2ccccc2)c2c3c(sc2n1)CCCC3  -2.12%
26. Clc1ccc(OCc2nc(-c3ccccn3)no2)c(Br)c1  -2.27%
27. O=C(COc1ccc2ccccc2c1)Nc1nccs1  -2.28%
28. c1ccc(-n2ncc3c(N4CCCCC4)ncnc32)cc1  -2.88%
29. COc1ccc(-n2sc3ccc(F)cc3c2=O)cc1  -3.34%
30. Clc1ccccc1/C=C/c1nc(-c2ccccn2)no1  -3.84%
31. COc1ccc(S(=O)(=O)N2CCCCN3[C@H](CO)[C@H](c4ccc(-c5cccnc5)cc4)[C@@H]3C2)cc1  -4.72%
32. COc1ccc(-c2cc(C(=O)N3CCCC3)no2)cc1  -4.9%
33. O=C(CCCc1ccccc1)Nc1cccc(C(=O)O)c1  -4.95%
34. Cc1csc(NC(=O)c2ccc(OCC3CCCO3)cc2)n1 (stereo not given)  -5.04%
35. COC(=O)c1ccc2nc(-c3cccc(N)c3)cn2c1  -5.25%
36. Nc1c(C(=O)Nc2cccc(C(=O)O)c2)sc2nc3c(cc12)CCCC3  -7.04%
37. CCOC(=O)c1cn2nc(N3CCCC3)ccc2n1  -7.06%
38. O=C(Nc1cccnc1)c1cc(-c2ccc3c(c2)OCO3)on1  -8.83%
39. CC(C)(C)n1ncc2c(=O)n(CC(=O)OCc3ccccc3)cnc21  -9.17%
40. COc1ccc(/C=C/C(=O)Nc2ccccc2C(=O)O)cc1OC  -13.9%
